The values below come from PubChem BioAssay (NCATS).

SMILES strings stand for the structures. Records with an inconclusive call do not appear. Active and inactive are the calls of the source. Calls come from the whole dose curve; as a rule, active = well fitted curve in the direction sought with a large enough effect; inconclusive = small, poorly fitted or top-dose-only effect, or another doubt; inactive = no such curve, though single readings can be large; an effect the other way counts as inactive or inconclusive.

Assay [1] is described as follows: Quantitative High-Throughput drug screen in 47 multiple myeloma cell lines against the NCATS MIPE library collection: KHM11_PLB cell viability assay (AID 1918962). Note: nearly all actives have a fitted effect of over 35% in size. The method, boiled down: (§1)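 Approved and investigational drugs from MIPE 4.0 were added by pin tool to 500 cells per well. After 48 hours at 37C, ATP-based CellTiter-Glo luminescence indicated remaining viability.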

Assay [2] can be described thus: Quantitative High-Throughput drug screen in 47 multiple myeloma cell lines against the NCATS MIPE library collection: JIM3_ECACC cell viability assay (AID 1918963; note: nearly all actives have a fitted effect of over 35% in size). The essentials:
as §1

The nature of assay [3]: Quantitative High-Throughput drug screen in 47 multiple myeloma cell lines against the NCATS MIPE library collection: INA6_PLB cell viability assay (AID 1918965; note: nearly all actives have a fitted effect of over 55% in size). The essentials: (§2)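 Inhibition of cell viability is measured here. Each line was plated at 500 cells per well, treated with MIPE 4.0 drugs, kept 48 hours at 37C, then assayed for ATP content by CellTiter-Glo luminescence.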

Assay [4] can be described thus: Quantitative High-Throughput drug screen in 47 multiple myeloma cell lines against the NCATS MIPE library collection: JJN3_DSMZ cell viability assay (AID 1918966; note: nearly all actives have a fitted effect of over 50% in size). The method, boiled down:
(§3)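 CellTiter-Glo ATP luminescence gave viability after 48 h compound treatment at 37C of 500 multiple myeloma cells per well. Normalisation used DMSO-only wells as 100% and media-only wells as 0% viability; primary qHTS of approved and investigational drugs.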

Assay [5] can be described thus: Quantitative High-Throughput drug screen in 47 multiple myeloma cell lines against the NCATS MIPE library collection: Karpas25_ECACC cell viability assay (AID 1918968; note: nearly all actives have a fitted effect of over 35% in size). The essentials:
as §3

Assay [6] in a line: Quantitative High-Throughput drug screen in 47 multiple myeloma cell lines against the NCATS MIPE library collection: KMS27_JCRB cell viability assay (AID 1918970). Note: nearly all actives have a fitted effect of over 30% in size. The method, boiled down:
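CellTiter-Glo luminescence after 48 h drug exposure at 37 °C; 500 cells/well, 1536-well format, pin-tool compound addition; DMSO = 100%, media-only = 0% viability.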

Assay [7] is described as follows: Quantitative High-Throughput drug screen in 47 multiple myeloma cell lines against the NCATS MIPE library collection: KMS12PE_JCRB cell viability assay (AID 1918972). Note: nearly all actives have a fitted effect of over 30% in size. The method, boiled down:
as §2

Assay [8] can be described thus: Quantitative High-Throughput drug screen in 47 multiple myeloma cell lines against the NCATS MIPE library collection: KMS20_JCRB cell viability assay (AID 1918973). Note: nearly all actives have a fitted effect of over 45% in size. The essentials:
as §3

Assay [9] can be described thus: Quantitative High-Throughput drug screen in 47 multiple myeloma cell lines against the NCATS MIPE library collection: MMM1_PLB cell viability assay (AID 1918976). Note: nearly all actives have a fitted effect of over 35% in size. The method, boiled down:
(§4)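 ATP-based luminescence (CellTiter-Glo, 5 min RT incubation) quantified surviving cells following two days' treatment with MIPE 4.0 agents at 37 °C, 5% CO2.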

Assay [10] can be described thus: Quantitative High-Throughput drug screen in 47 multiple myeloma cell lines against the NCATS MIPE library collection: NCIH929_DSMZ cell viability assay (AID 1918978). Note: nearly all actives have a fitted effect of over 35% in size. The method, boiled down:
as §4

The nature of assay [11]: Quantitative High-Throughput drug screen in 47 multiple myeloma cell lines against the NCATS MIPE library collection: MM1S_ATCC cell viability assay (AID 1918980). Note: nearly all actives have a fitted effect of over 45% in size. The method, boiled down: as §4
Assay [12] in a line: Quantitative High-Throughput drug screen in 47 multiple myeloma cell lines against the NCATS MIPE library collection: MM1R_ATCC cell viability assay (AID 1918981). Note: nearly all actives have a fitted effect of over 35% in size. The method, boiled down:
as §4

Assay [13] can be described thus: Quantitative High-Throughput drug screen in 47 multiple myeloma cell lines against the NCATS MIPE library collection: LP1_DSMZ cell viability assay (AID 1918982). Note: nearly all actives have a fitted effect of over 35% in size. The essentials: as §4
The nature of assay [14]: Quantitative High-Throughput drug screen in 47 multiple myeloma cell lines against the NCATS MIPE library collection: JIM1_ECACC cell viability assay (AID 1918964). The method, boiled down:
as §3

The nature of assay [15]: Quantitative High-Throughput drug screen in 47 multiple myeloma cell lines against the NCATS MIPE library collection: H1112_PLB cell viability assay (AID 1918967; note: nearly all actives have a fitted effect of over 30% in size). The method, boiled down:
as §3

A short description of assay [16]: Quantitative High-Throughput drug screen in 47 multiple myeloma cell lines against the NCATS MIPE library collection: KMS12BM_JCRB cell viability assay (AID 1918971). Note: nearly all actives have a fitted effect of over 35% in size. The essentials: as §1
Assay [17] in a line: Quantitative High-Throughput drug screen in 47 multiple myeloma cell lines against the NCATS MIPE library collection: KMS21BM_JCRB cell viability assay (AID 1918974). Conditions: ATP luminescence, 48 h; viability: at 45.8 µM (top of the series). The method, boiled down: as §3
Assay [18] can be described thus: Quantitative High-Throughput drug screen in 47 multiple myeloma cell lines against the NCATS MIPE library collection: KMS26_JCRB cell viability assay (AID 1918975). Note: nearly all actives have a fitted effect of over 45% in size. The essentials:
as §1

A short description of assay [19]: Quantitative High-Throughput drug screen in 47 multiple myeloma cell lines against the NCATS MIPE library collection: MOLP8_DSMZ cell viability assay (AID 1918977). Note: nearly all actives have a fitted effect of over 45% in size. The method, boiled down: as §4
Assay [20] can be described thus: Quantitative High-Throughput drug screen in 47 multiple myeloma cell lines against the NCATS MIPE library collection: OCIMY1_PLB cell viability assay (AID 1918979). Note: nearly all actives have a fitted effect of over 35% in size. The essentials:
as §4
Potency is the fitted concentration of half-maximal effect.

On to `CNC(=O)c1cc(Oc2ccc(NC(=O)Nc3ccc(Cl)c(C(F)(F)F)c3)cc2)ccn1`, for which the Potency in assay [1] was 11.8 µM (active); in assay [2], 10.5 µM (active); in [3], 13.2 µM (active); in [4], 23.5 µM (active); in assay [5] it was 6.62 µM (active); in [6], 3.32 µM (active). For the same molecule, the Potency in assay [7] was 3.72 µM (active); in assay [8], 16.6 µM (active); in assay [9], 16.6 µM (active); in assay [10], 10.5 µM (active); in assay [11], 3.72 µM (active); in [12], 20.9 µM (active). For the same molecule, the Potency in assay [13] is 20.9 µM (active).

As to `CNNCc1ccc(C(=O)NC(C)C)cc1`, the Potency result in assay [1], in assay [2], in assay [14], in assay [4], in assay [15] and in assay [6] was “inactive” throughout. The Potency entry in assay [7] and in assay [10] was “inactive” in each case. The Potency in assay [16] is 4.69 µM (active); in assay [17] it was 2.35 µM (active); in assay [18], 18.7 µM (active); in assay [9], 8.33 µM (active).

Consider `COc1cc2nc(N3CCCN(C)CC3)nc(NC3CCN(Cc4ccccc4)CC3)c2cc1OC`, for which the Potency in assay [1] was 2.35 µM (active); in assay [2], 9.35 µM (active); in assay [14], 7.43 µM (active); in [3], 2.35 µM (active); in assay [4] it was 16.6 µM (active); in [15], 5.9 µM (active). The Potency is 5.26 µM (active) in assay [5]; 4.18 µM (active) in assay [6]; 14.8 µM (active) in assay [16]; 2.35 µM (active) in [7]; 0.833 µM (active) in [8]; 4.69 µM (active) in [17]. For the same molecule, the Potency in assay [18] was 5.26 µM (active); in assay [9] it was 5.26 µM (active); in [19] it was 4.69 µM (active); in assay [10], 2.64 µM (active); in [20], 5.9 µM (active); in [11], 2.64 µM (active). Moreover, the Potency in [12] was 4.18 µM (active); in assay [13], 4.69 µM (active).

For `CCOC(=O)[C@H](CCc1ccccc1)N[C@H]1CCc2ccccc2N(CC(=O)O)C1=O`, the Potency was 37.2 µM (active) in assay [1]; 20.9 µM (active) in assay [2]; 9.35 µM (active) in assay [14]; 14.8 µM (active) in assay [3]; 23.5 µM (active) in [4]; 9.35 µM (active) in assay [6]. Moreover, the Potency in assay [16] was 29.6 µM (active); in assay [7], 8.33 µM (active); in assay [8], 5.9 µM (active); in [17], 9.35 µM (active); in [9] it was 18.7 µM (active); in [19] it was 18.7 µM (active). In addition, the Potency is 26.4 µM (active) in assay [10], 23.5 µM (active) in [20], 8.33 µM (active) in [11] and 20.9 µM (active) in [13].

`N[C@@H](C(=O)N[C@@H]1C(=O)N2C(C(=O)O)=C(Cl)CS[C@H]12)c1ccccc1`: the Potency result in [1], in assay [2], in [14], in [3], in assay [4] and in assay [15] was “inactive” each time. In addition, the Potency result in [6], in assay [7], in [8], in assay [19], in assay [10] and in assay [11] was “inactive” throughout. Further, the Potency result in [13] was “inactive”.

On to `CCn1cc(C(=O)O)c(=O)c2cc(F)c(N3CCNCC3)cc21`, for which the Potency entry in assay [1], in [2], in assay [14], in assay [3], in assay [15] and in assay [5] was “inactive” throughout. Further, the Potency entry in [6], in assay [8], in assay [9], in [10] and in assay [20] was “inactive” throughout.

Turning to `C[C@@H]1C[C@H]2[C@@H]3CCC4=CC(=O)C=C[C@]4(C)[C@@]3(Cl)[C@@H](O)C[C@]2(C)[C@@]1(OC(=O)c1ccco1)C(=O)CCl`, the Potency in [1] was 9.35 µM (active); in [2] it was 9.35 µM (active); in assay [14], 7.43 µM (active); in assay [3], 2.96 µM (active); in assay [4] it was 2.35 µM (active); in assay [6], 10.5 µM (active). In addition, the Potency was 18.7 µM (active) in assay [16]; 4.69 µM (active) in assay [7]; 7.43 µM (active) in assay [8]; 14.8 µM (active) in assay [18]; 18.7 µM (active) in [9]; 3.32 µM (active) in [10].

Take `Cn1c(=O)c2c(ncn2CC(O)CO)n(C)c1=O` (stereo not given): the Potency result in assay [1], in assay [2], in assay [14], in [3], in assay [6] and in assay [16] was “inactive” in each case. Besides, the Potency result in [7], in [8], in assay [18], in assay [9], in assay [19] and in assay [10] was “inactive” throughout. For the same molecule, the Potency result in assay [20], in [11], in assay [12] and in assay [13] was “inactive” in each case.

For `Cc1oc(=O)oc1CN1CCN(c2cc3c(cc2F)c(=O)c(C(=O)O)c2n3C(C)S2)CC1` (stereo not given), the Potency result in [1], in [2], in assay [14], in [15], in assay [6] and in assay [7] was “inactive” throughout. Moreover, the Potency result in [10] was “inactive”. Also, the Potency is 14.8 µM (active) in assay [4] and 13.2 µM (active) in assay [16].

Consider `Oc1c(Cl)cc(Cl)c2cccnc12`, for which the Potency in assay [1] is 26.4 µM (active); in assay [2] it was 9.35 µM (active); in [14], 8.33 µM (active); in assay [3] it was 16.6 µM (active); in assay [4], 8.33 µM (active); in [5] it was 9.35 µM (active). Besides, the Potency in assay [6] is 16.6 µM (active); in assay [16], 4.69 µM (active); in assay [7], 14.8 µM (active); in [8] it was 11.8 µM (active); in [9], 16.6 µM (active); in assay [19], 11.8 µM (active). Besides, the Potency in assay [10] was 10.5 µM (active); in [20], 18.7 µM (active); in assay [11], 7.43 µM (active); in assay [12], 11.8 µM (active); in assay [13], 26.4 µM (active).

Consider `Cc1ccc(S(=O)(=O)N[C@@H](Cc2ccccc2)C(=O)CCl)cc1`, for which the Potency in assay [1] is 16.6 µM (active); in [2] it was 13.2 µM (active); in [3], 5.9 µM (active); in [4] it was 18.7 µM (active); in assay [15], 16.6 µM (active); in assay [5], 9.35 µM (active). Besides, the Potency was 13.2 µM (active) in assay [6]; 18.7 µM (active) in assay [16]; 16.6 µM (active) in assay [7]; 14.8 µM (active) in [17]; 20.9 µM (active) in assay [9]; 14.8 µM (active) in assay [19]. In addition, the Potency in [10] is 10.5 µM (active); in assay [11], 11.8 µM (active); in [12], 16.6 µM (active); in assay [13], 20.9 µM (active).
